Screening data (PubChem BioAssay)
Rab9 prom act: Rab9 promoter activation | Huh7 Rab9 promoter-luciferase reporter, luminescence, 24 h | hit rate 2.8% among 320,000 | Potency, µM (doses to about 9.22 µM), usual class: activators; further: nearly all actives have a fitted effect of over 60% in size
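Luciferase signal after 10 min detection reagent at ambient indicates Rab9 promoter upregulation; stably transfected Huh7 cells were treated 24 h with compound in DMSO at 37 °C, 5% CO2.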
FLuc counter: counter-screen for miR-21 project: firefly luciferase inhibitors or activators. purified FLuc, Km substrates, luminescence inhibition. P08659. Potency, µM (titrated, usually from 57.5 µM), hits mostly inhibitors. hit rate 6.9% among 360,000; further: nearly all actives have a fitted effect of over 55% in size
Target sequence (P08659 whole entry, looked up): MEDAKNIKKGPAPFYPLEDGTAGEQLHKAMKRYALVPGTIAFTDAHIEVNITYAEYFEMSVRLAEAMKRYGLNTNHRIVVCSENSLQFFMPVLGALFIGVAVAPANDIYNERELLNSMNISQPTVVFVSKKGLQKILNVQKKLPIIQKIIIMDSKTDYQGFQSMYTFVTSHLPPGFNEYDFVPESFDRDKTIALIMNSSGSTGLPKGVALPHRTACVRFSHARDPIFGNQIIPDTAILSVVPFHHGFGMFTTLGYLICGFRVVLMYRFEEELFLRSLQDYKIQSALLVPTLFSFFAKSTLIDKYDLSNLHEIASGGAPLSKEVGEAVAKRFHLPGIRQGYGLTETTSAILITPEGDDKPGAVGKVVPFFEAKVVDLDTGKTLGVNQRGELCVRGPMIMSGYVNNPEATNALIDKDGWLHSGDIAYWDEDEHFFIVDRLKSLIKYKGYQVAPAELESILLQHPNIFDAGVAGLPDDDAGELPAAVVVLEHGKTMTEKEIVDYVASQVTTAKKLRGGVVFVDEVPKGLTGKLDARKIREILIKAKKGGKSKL
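Purified P. pyralis luciferase, 10 nM final, with Km-level 10 uM D-luciferin and 10 uM ATP in 50 mM Tris acetate pH 7.5, 10 mM Mg acetate, 0.01% Tween-20, 0.05% BSA; 6-point qHTS titration about 60 µM downward; luminescence read.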
SMN2 splice enh: SMN2 splice variant enhancement | hit rate 2.8% among 210,000 | Potency, µM (highest dose often 46.1 µM), usual class: activators | HEK293 SMN2-luciferase splicing reporter, luminescence, 30-36 h; further: nearly all actives have a fitted effect of over 55% in size
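qHTS luciferase splicing reporter: luminescence rises when SMN2 exon 7 is included in transfected HEK293 cells. Compound exposure lasted 30-36 h at 37C, with 4.5 mM final sodium butyrate as control, followed by a ONE-Glo read.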
ELG1 genotoxic: genotoxicity induction in ELG1-luciferase HEK293T cells; HEK293T ELG1-luciferase reporter, luminescence, 16 h; Potency, µM (series often up to 46 µM), hits mostly activators; hit rate 1.3% among 330,000; AID 504466; further: nearly all actives have a fitted effect of over 60% in size
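Luminescence read-out: rising ELG1-luciferase signal, reflecting elevated ELG1 protein under genetic stress, flags genotoxic compounds. Cells were treated for 16 hr at 37 °C before ONE-Glo detection.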
NPC1 promoter act: activators of NPC1 promoter; Potency, µM (doses to about 9.22 µM), hits mostly activators; Huh7 NPC1 promoter luciferase reporter, 24 h; hit rate 2.4% among 320,000; further: nearly all actives have a fitted effect of over 60% in size
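Compounds in DMSO were transferred onto Huh7 NPC1-luciferase reporter cells pre-incubated 2 h; after 24 h at 37 °C, Amplite reagent was dispensed and luminescence recorded 10 min later.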
A number is an active result; 0 = inactive; ? = inconclusive; - = no result given; [ ] = remark or other dose. Only some compounds are listed: those with a hit (about 7.5% of all), similar ones and a draw of the others. The call rests on the fitted dose curve; in most records, active means well fitted curve in the direction sought with a large enough effect; inconclusive means small, poorly fitted or top-dose-only effect, or another doubt; inactive means no such curve, though single readings can be large; an effect the other way counts as inactive or inconclusive.

SMILES	Rab9 prom act	FLuc counter	SMN2 splice enh	ELG1 genotoxic	NPC1 promoter act
COc1ccc(C(=O)NCC(=O)OCC(=O)Nc2cccc(S(=O)(=O)N3CCCC3)c2)cc1	0	12µM	-	0	0
COc1ccc(C2=NOC(CNC(N)=S)C2)cc1 (stereo unspecified)	0.708µM	10.7µM	12.6µM	0	1µM
C(=N\Nc1nc2ccccc2s1)/c1ccc2c(c1)OCO2	1.3µM	0.76µM	1µM	?	4µM
Cc1cc(C)nc(SC/C=C/c2ccccc2)n1	0	?	-	0	0
Cc1ccc(SCC(=O)c2ccc[nH]2)cc1	?	23.9µM	?	?	?
COc1cc2[nH]c(C(=O)Nc3ccc4c(c3)OCCO4)cc2c(OC)c1OC	0	8.49µM	-	?	0
O=C(NC1CCCC1)c1ccc2c(=O)n(Cc3ccccc3)c(SCc3ccc([N+](=O)[O-])cc3)nc2c1	-	0	-	-	-
O=[N+]([O-])c1ccc2[nH]c(O)c(N=Nc3ccc(F)cc3)c2c1	0	0	-	0	0
OCc1nc2ccc(Cl)cc2[nH]1	0	0	-	0	0
Cc1cc(NCCCn2ccnc2)n2ncc(-c3ccccc3)c2n1	0.112µM	0.338µM	0	0.291µM	0.398µM
Cc1cccc2c(N)c3c(nc12)CCCC3 (tested in a mixture with another compound)	0	0	0	0	0
COc1cc(/C=C2\SC(=S)N(NS(=O)(=O)c3ccccc3)C2=O)ccc1O	0	?	-	0	0
COc1ccc(CN2C(=O)CS/C2=N/N=C/c2cccs2)cc1	0	16.9µM	-	0	0
Cc1ccc(C(=O)COC(=O)c2cccc(NC(=O)c3ccc([N+](=O)[O-])cc3[N+](=O)[O-])c2)cc1	1.4µM	0.11µM	?	?	0.4µM
Cc1nn2c(N)c(-c3ccccc3)cnc2c1-c1ccccc1	1.6µM	0.95µM	-	?	2.2µM
Cc1nn(C)c(C)c1NC(=O)CN1CCC(O)(c2ccc3c(c2)OCO3)CC1	0	0	0	0	0
CCc1[nH]nc(C(=O)N/N=C/c2ccncc2)c1C	3.2µM	11µM	-	23µM	2.8µM
COc1cccc(C(=O)Nc2cccc(-c3ccc(N4CCOCC4)nn3)c2)c1OC	1.1µM	0.38µM	-	0	3.5µM
Cc1nc2ccc(NC(=O)c3cc(Cl)ccn3)cc2s1	0.5µM	1.5µM	-	1.3µM	0.71µM
COc1ccc(/C(C)=N/Nc2ccccc2Cl)c(O)c1	0	11µM	-	?	0
CCOc1ccc(-n2nc3ccc(NC(=O)c4ccc(C)cc4C)cc3n2)cc1	-	0	0	-	-
COc1ccc(-n2c(C)cc(/C=C3\SC(=S)N(Cc4ccco4)C3=O)c2C)cc1	?	?	0[1.84 µM]	0	0
Cc1cc(C(=O)COC(=O)CC2Sc3ccccc3NC2=O)c(C)n1-c1ccccc1 (stereo unspecified)	0	6µM	0	0	0
O=C(CSc1nnc(-c2cccs2)n1Cc1ccco1)Nc1ccc2c(c1)OCO2	0	0	0	0	0
Cc1cc(=O)oc2cc(OC(=O)c3ccccc3)ccc12	0	5.36µM	0	0	0
SMILES	Rab9 prom act	FLuc counter	SMN2 splice enh	ELG1 genotoxic	NPC1 promoter act
COc1ccc(C2CC(c3cccs3)=NN2S(C)(=O)=O)cc1 (stereo unspecified)	?	?	-	0	?
O=C(O)c1cccc(-c2nc3ccccc3[nH]2)c1	?	1.9µM	15.8µM	0	?
COC(=O)C1=C(C)NC(=O)/C1=C\c1cc(C)n(-c2ccc(F)cc2)c1C	0	19µM	0	0	0
O=C(/C=C/c1cccc([N+](=O)[O-])c1)Nc1ccccn1	2.8µM	0	0	0	?
CNc1nc2c(Cl)cc(Cl)cc2s1	0	0	-	0	0
CCCCOC(=O)CSc1nnc(-c2ccc(C)cc2)o1	-	?	0	-	-
C=CCn1c(N)nc2ccccc21	0	0	0	0	0
Cn1nc(-c2ccc(N3CCOCC3)c(NS(=O)(=O)c3ccccc3)c2)c2ccccc2c1=O	0	0	?	13µM	0
O=c1c2c(nc3n1CCCCC3)sc1c(O)c(Br)ccc12	2.8µM	2.7µM	16µM	2.3µM	4µM
CCN(C)c1ccc(/C=N\n2nnnc2N)cc1	0	12µM	11µM	9.2µM	0
Cc1ccc(-n2c(SCC(N)=O)nnc2-c2ccc(S(=O)(=O)N3CCCCC3)cc2)c(C)c1	0	0	0	0	0
COc1cc(NS(C)(=O)=O)ccc1Nc1c2ccccc2nc2ccccc12	0	12µM	0	?	0
CC(C)(C)c1ccc(S(=O)(=O)NCC(=O)Nc2ccc(-c3nc4ccccc4s3)cc2)cc1	0	?	11.2µM	?	0
O=C(c1cc(COc2ccc(F)c(F)c2)on1)N1CCSCC1	?	17µM	-	?	?
O=C(NNC(=O)c1cc(-c2ccco2)nc2ccccc12)c1ccccc1	0	19µM	-	0	0
Cc1ccc(NC(=O)N2CCCc3ccccc32)cc1C	0	21.3µM	-	?	0
O=C(c1cn(-c2ccccc2)nc1-c1cccs1)N1CCN(c2ccc(F)cc2)CC1	0	13µM	-	0	0
O=C(NC1CCCC1)C1CC(O)CN1C(=O)Nc1ccccc1 (stereo unspecified)	0	0	-	0	0
c1ccc(CSc2nnc(-c3cccs3)o2)cc1	?	12µM	?	?	2.8µM
O=c1c(-c2n[nH]c(=S)o2)cccn1Cc1ccccc1	0	?	0	0	0
CC(C(Sc1ccccc1N)c1ccccc1)[N+](=O)[O-] (stereo unspecified)	0	9.5µM	-	?	0
S=c1nc(NCCc2ccccc2Cl)c2ccccc2[nH]1	3.5µM	0	-	0	3.2µM
Cc1nc2cc(CO)ccc2s1	0	0	0	0	0
Cc1c(C(=O)NC2CCCC2)oc2ccccc12	0	?	-	0	0
O=C(CNC(=O)CNC(=O)c1ccc(Cl)cc1Cl)NCc1cccc(Cl)c1	0	0	-	0	0
SMILES	Rab9 prom act	FLuc counter	SMN2 splice enh	ELG1 genotoxic	NPC1 promoter act
Cc1cc(C)c2c(N)c(C(=O)Nc3ccc(F)cc3)sc2n1	0.5µM	1.5µM	-	?	0.71µM
Cc1ccc(NC(=O)c2noc3c2CCc2ccccc2-3)cc1	2.8µM	7.6µM	?	21µM	4µM
O=C(Nc1sc2c(c1C(=O)NCc1ccco1)CCCC2)c1cc(=O)c2ccccc2o1	-	0	0	-	-
COc1ccccc1C(=O)Nc1ccc2c(C)cc(=O)oc2c1	1.6µM	?	-	?	2µM
O=C(CSc1ncnc2sc3c(c12)CCCC3)c1ccccc1	0	0	0	0	0
Cc1ccccc1NC(=S)NCCc1ccccc1	0	0	?	0	0
C=CCNc1nc(C(=O)OCC(=O)N(Cc2ccccc2)C(C)C)cs1	0	0	-	0	0
Cc1c(NC(=O)c2cc(-n3cnnc3)ccc2Cl)cccc1-c1nc2ccccc2s1	3.5µM	0.6µM	5.6µM	0	?
COC(=O)c1ccc(/C=C2/SC(=S)N(CCC(=O)N3CCOCC3)C2=O)cc1	0	?	-	0	0
O=C(Nc1ccccc1)N1CCN(c2nc3ccccc3s2)CC1	0	0	0	0	0
Cc1ccc(-n2ncc3c(=O)n(CC(=O)N4CCCCCC4)cnc32)cc1	0	17µM	0	0	0
Cc1cc2ccccc2c(=O)[nH]1	0[1.84 µM]	0	0	0	0
Cc1nc(N2CCOCC2)c2nc(-c3ccccc3)n(CC3CCN(C)CC3)c2n1	-	-	0	-	-
N=c1oc2ccccc2cc1C(=O)NC1CCCCCC1	0	4.78µM	-	?	?
